# Laboratory results taken from PubChem BioAssay.
# Calls of active or inactive are those of the source.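 The calls were made as follows, unless noted: active = inhibition above 20% together with a positive visual image hit; inconclusive = visual image hit but inhibition not above 20%; inactive = no visual image hit.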
# Tests used:
# [1] = inhibitors of TNFa-induced NFkB p65 translocation, primary screen, imaging, HUVEC, MLSMR starter and 10KST1 sets (AID 438); conditions: HUVEC TNFa-induced p65 nuclear translocation; cell count: measured here: nuclei count (cytotoxicity indicator), at 2.08 µM; inhibition: at 2 µM, stronger effect = higher value, 0% TNFa-plus-vehicle, 100% no-TNFa wells;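 also: compound added about 3h40 before a 20 min TNFalpha stimulation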;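 as to inhibition: signal is the nuclear over cytoplasmic p65 intensity ratio per well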
# [2] = reduction of polyQ htt aggregates in cells – imaging, exon1htt(103Q)mCFP cells, high-content imaging, primary screen (AID 483;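 active = visual image review flags a hit and inhibition of aggregation exceeds 20%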;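 also: compound exposure lasted 3 days before fixation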;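 as to nuclei count: percent of the per-plate median nuclei count of sample wells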); conditions: exon1htt(103Q)mCFP cell line, aggregate imaging, at 2 µM; inhibition of aggregation: stronger effect = higher value; nuclei count: measured here: cell count, toxicity
# [3] = endothelial E-selectin expression blockers – imaging, HUVEC, immunofluorescence, MLSMR starter and 10KST1 sets, primary screen (AID 487;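 active = visually confirmed hit in the image check and inhibition above 20%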;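 as to inhibition: signal is fraction of cell area covered by stained E-selectin grains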;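 as to nuclei count: 100% = median nuclei count of all wells on the same plate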); conditions: HUVEC TNFalpha-induced E-selectin immunofluorescence imaging, at 2 µM; inhibition: stronger effect = higher value; nuclei count: measured here: cell number, toxicity
# [4] = biological target: Voltage-gated potassium channel subunit beta-2 (Rattus norvegicus) (UniProt P62483); experiment: inhibitors of rat Kvbeta2 reductase activity – biochemical, NADPH fluorescence, primary screen (AID 622;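 active = fluorescence slope higher than the sample average by over 3 SD, cut at about -0.22 in these data, passing the limit was not always enough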;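 also: slope of raw intensity against log time taken from 70 to 1610 s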); conditions: recombinant KvBeta, 4-cyanobenzaldehyde reduction, at 10 µM, stronger effect = higher value
# Chain of Voltage-gated potassium channel subunit beta-2 (Rattus norvegicus) (P62483 whole entry, looked up): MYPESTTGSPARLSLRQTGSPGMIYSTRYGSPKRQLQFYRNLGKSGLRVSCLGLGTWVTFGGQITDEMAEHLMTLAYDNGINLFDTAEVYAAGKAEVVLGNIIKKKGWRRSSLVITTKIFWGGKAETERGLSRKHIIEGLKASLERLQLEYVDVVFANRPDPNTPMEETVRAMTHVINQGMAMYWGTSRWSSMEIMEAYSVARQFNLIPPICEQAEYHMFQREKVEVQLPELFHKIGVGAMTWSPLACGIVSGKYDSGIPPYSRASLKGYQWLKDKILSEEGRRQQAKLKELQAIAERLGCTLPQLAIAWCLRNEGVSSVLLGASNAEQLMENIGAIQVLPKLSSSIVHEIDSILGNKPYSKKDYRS
# [5] = biological target: Voltage-gated potassium channel subunit beta-2 (Rattus norvegicus) (UniProt P62483); experiment: enhancers of rat Kvbeta2 NADPH turnover – biochemical, NADPH fluorescence, primary screen (AID 623;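 active = NADPH fluorescence slope more negative than the mean of all samples by about 3 SD, 99.7% confidence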;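 also: fluorescence intensity change per second fitted from 20 to 320 s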); conditions: Recombinant KvBeta, NADPH fluorescence decrease slope, 10 min; at 10 µM; stronger effect = lower value
# [6] = biological target: Alpha-2C adrenergic receptor (Homo sapiens) (UniProt P18825); experiment: compounds altering alpha2C-coupled GIRK flux – cell-based, HEK293 alpha2C/GIRK1/2, thallium flux, primary screen (AID 624;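 active = fluorescence slope after compound addition differing from the mean of all screened samples at 99.7% confidence, in either direction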;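 also: slope of fluorescence ratio to pre-addition baseline per second over 15 to 24 s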); conditions: thallium flux BTC fluorescence, at 10 µM, actives lie on both sides
# Chain of Alpha-2C adrenergic receptor (Homo sapiens) (P18825 whole entry, looked up): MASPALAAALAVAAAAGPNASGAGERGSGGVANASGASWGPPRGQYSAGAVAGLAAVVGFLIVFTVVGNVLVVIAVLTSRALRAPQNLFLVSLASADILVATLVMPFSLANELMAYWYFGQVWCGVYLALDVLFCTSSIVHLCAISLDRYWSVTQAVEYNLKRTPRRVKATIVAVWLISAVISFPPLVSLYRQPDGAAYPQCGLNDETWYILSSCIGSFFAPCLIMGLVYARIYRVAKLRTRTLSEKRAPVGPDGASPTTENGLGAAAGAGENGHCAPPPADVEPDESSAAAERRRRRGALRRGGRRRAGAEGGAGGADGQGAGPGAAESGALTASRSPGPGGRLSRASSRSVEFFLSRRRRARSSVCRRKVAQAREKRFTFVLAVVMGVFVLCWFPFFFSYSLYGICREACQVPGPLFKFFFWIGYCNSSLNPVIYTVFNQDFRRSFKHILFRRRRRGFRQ
# [7] = blockers of RIG-like receptor reporter activation – cell-based, Sendai virus stimulus, luciferase, 10K MLSCN set, TLR/RLR signaling modifier project, primary screen (AID 602276;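 active = inhibition at or above 50% at 10 µM; inactive = inhibition below 50%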;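 also: firefly luciferase from ISG56 promoter only with Renilla not read in this screen; 0% = Sendai virus plus DMSO and 100% = medium plus DMSO without virus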); conditions: HEK293 RL24 IRF3 luciferase reporter, at 10 µM, stronger effect = higher value
# [8] = TLR3 IRF3 reporter activation blockers – cell-based, poly I:C stimulus, luciferase, 10K MLSCN set, primary screen (AID 602277;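 active = inhibition of the reporter signal at or above 50%; inactive = inhibition below 50%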); conditions: HEK293-TLR3 RL24 IRF3 luciferase reporter, at 10 µM, stronger effect = higher value
SMILES,cell count [1],inhibition [1],inhibition of aggregation [2],nuclei count [2] [%],inhibition [3],nuclei count [3] [%],fluorescence slope [4],NADPH fluorescence slope [5],slope [6],inhibition [7],inhibition [8]
COc1ccc(-c2c3c(=O)n(C)c(=O)n(C)c3cn2-c2cccc(OC)c2)cc1,430,5.2% (inactive),5.3% (inactive),110,-50.3% (inactive),99.9,-0.605 (inactive),6.5e-06 (inactive),0.00638 (inactive),-0.838% (inactive),0.686% (inactive)
CC1=C(C(=O)OC(C)C)C(C2CC=CCC2)NC(=O)N1 (centres undefined),306,2% (inactive),17.1% (inactive),93,35.9% (inactive),98.9,-0.322 (inactive),1.4e-05 (inactive),0.0059 (inactive),0.205% (inactive),9.1% (inactive)
CCn1c(SCC(=O)Nc2ccc3c(c2)OCO3)nc2c(c1=O)SC(C)C2 (centres undefined),496,9.6% (inactive),4% (inactive),111,15.4% (inactive),95.3,-0.561 (inactive),-5e-05 (inactive),0.00661 (inactive),-0.539% (inactive),16.9% (inactive)
CCOC(=O)CN1CC23C=CC(O2)C(C(=O)NCc2ccc(F)cc2)C3C1=O (centres undefined),572,-2% (inactive),15.7% (inactive),106,-142% (inactive),131,-0.589 (inactive),-1.1e-05 (inactive),0.00638 (inactive),14% (inactive),27.7% (inactive)
Clc1ccc(OCCCn2cncn2)cc1Cl,432,3.4% (inactive),21.2% (inactive),99.2,7.8% (inactive),94.7,-0.523 (inactive),5.3e-06 (inactive),0.00702 (inactive),10.6% (inactive),-19.6% (inactive)
CC(C)CCNC(=O)C(c1ccco1)N(CC1CCCO1)C(=O)Cn1nnc2ccccc21 (centres undefined),393,10.3% (inactive),5.4% (inactive),104,-72.5% (inactive),103,-0.612 (inactive),-4.6e-05 (inactive),0.00382 (inactive),8.01% (inactive),16.4% (inactive)
O=c1c2ccc(-c3nnc4n3-c3ccccc3SC4)cc2nc2n1CCCCC2,473,-1.1% (inactive),9% (inactive),111,-41.6% (inactive),116,-0.414 (inactive),-3.1e-05 (inactive),0.00551 (inactive),11.2% (inactive),14.5% (inactive)
CC(C)COc1ccc(C(=O)OCCN2CCOCC2)cc1,211,2.3% (inactive),-8.6% (inactive),108,-18.5% (inactive),116,-0.636 (inactive),1.1e-05 (inactive),0.00666 (inactive),-17.8% (inactive),-15% (inactive)
O=C1NC(c2ccco2)Nc2ccccc21 (centres undefined),694,-50% (inactive),-23.8% (inactive),102,-84.8% (inactive),107,-0.344 (inactive),1.4e-05 (inactive),0.00562 (inactive),-17.2% (inactive),99.3% (active)
Oc1cccc(Nc2nc(NCC3CCCO3)c3ccccc3n2)c1 (centres undefined),555,-70.4% (inactive),-4.4% (inactive),95.5,-47.9% (inactive),104,-0.612 (inactive),2.9e-05 (inactive),0.00401 (inactive),14.4% (inactive),-32.6% (inactive)
Cc1ccc(NC(=O)COS(=O)c2ccc(C)cc2)cc1 (centres undefined),420,5.8% (inactive),2.9% (inactive),94.3,-11.2% (inactive),125,-0.58 (inactive),-2e-05 (inactive),0.00583 (inactive),6.94% (inactive),-1.39% (inactive)
CCCCSc1nc(CCC)cc(=O)[nH]1,383,-0.3% (inactive),-4% (inactive),98.2,3.8% (inactive),116,-0.34 (inactive),5.5e-06 (inactive),0.00636 (inactive),5.02% (inactive),2.79% (inactive)
CC(=O)c1c(O)cc(C)n(Nc2nc(C)cc(C)n2)c1=O,625,-12.1% (inactive),-23.4% (inactive),91.3,28.7% (inactive),91.8,-0.343 (inactive),-5.3e-05 (inactive),0.00406 (inactive),-1.56% (inactive),-18.7% (inactive)
Cc1cc2ccccc2n1CCNC(=O)C1CC1,709,-6.9% (inactive),-3.6% (inactive),107,-35% (inactive),120,-0.42 (inactive),-3.8e-05 (inactive),0.00596 (inactive),11.4% (inactive),33.2% (inactive)
Cn1c(=O)[nH]c(=O)c2c1nc(NCCCn1ccnc1)n2Cc1ccccc1,433,0.3% (inactive),-7.8% (inactive),130,-46.4% (inactive),119,-0.603 (inactive),-3.4e-05 (inactive),0.00342 (inactive),-9.45% (inactive),-6.06% (inactive)
CCOc1cc2[nH]c(=S)n(CC3CCCO3)c(=O)c2cc1OCC (centres undefined),317,-0.5% (inactive),1% (inactive),104,-51.1% (inactive),115,-0.491 (inactive),4e-05 (inactive),0.00618 (inactive),-8.82% (inactive),15.8% (inactive)
CS(=O)(=O)N1CCCC(C(=O)NCCCN2CCc3ccccc3C2)C1 (centres undefined),228,3.4% (inactive),10.5% (inactive),83.5,35.8% (inactive),83.4,-0.54 (inactive),-1.5e-05 (inactive),0.00591 (inactive),-8.77% (inactive),5.97% (inactive)
COc1ccc(C(=O)NCc2nc3ccccc3[nH]2)cc1OC,679,-0.5% (inactive),6.6% (inactive),82.2,-7.5% (inactive),112,-0.582 (inactive),3.9e-06 (inactive),0.0061 (inactive),-1.85% (inactive),25% (inactive)
Cc1cc(N2CCN(C)CC2)nc(N2CCOCC2)n1,692,-9.4% (inactive),-6.8% (inactive),125,-24.5% (inactive),109,-0.425 (inactive),-4.1e-05 (inactive),0.00311 (inactive),-2.65% (inactive),25.9% (inactive)
Cc1ccc2occ(CN3CCN(c4ccccc4)CC3)c(=O)c2c1,258,-0.8% (inactive),14.3% (inactive),81.9,-17% (inactive),93.3,-0.454 (inactive),-1.6e-05 (inactive),0.00585 (inactive),15.8% (inactive),18.1% (inactive)
CC1CCN(S(=O)(=O)c2ccc3[nH]c(=O)cc(C(=O)O)c3c2)CC1,323,-20.8% (inactive),8.5% (inactive),129,-20% (inactive),104,-0.463 (inactive),-0.000161 (inactive),0.00662 (inactive),-2.34% (inactive),13% (inactive)
CCn1c(CCNC(=O)c2cccs2)nnc1SCC(=O)c1ccc(OC)cc1,263,0.8% (inactive),-4.7% (inactive),99.7,-94.1% (inactive),115,-0.398 (inactive),2.4e-05 (inactive),0.00289 (inactive),-4.44% (inactive),-7.83% (inactive)
CN(C)S(=O)(=O)c1ccc(S(=O)(=O)N(Cc2ccco2)Cc2ccccc2Cl)cc1,478,4% (inactive),0.8% (inactive),98.9,-58.4% (inactive),99.8,-0.523 (inactive),8.8e-06 (inactive),0.00696 (inactive),4.31% (inactive),53.4% (active)
O=C(CSc1nc2ccccc2[nH]1)c1ccc2c(c1)OCO2,673,2.4% (inactive),-4% (inactive),102,-2.6% (inactive),100,-0.471 (inactive),-1.2e-05 (inactive),0.00599 (inactive),18.8% (inactive),-39.5% (inactive)
CCN(CC)Cc1nc2c(c(=O)[nH]1)C1(CCCCC1)Cc1ccccc1-2,443,9.9% (inactive),-2.4% (inactive),89.3,-17% (inactive),101,-0.589 (inactive),-5.5e-05 (inactive),0.00352 (inactive),10% (inactive),10.5% (inactive)
O=C(Nc1ccccc1C(=O)N1CCOCC1)c1cccc(S(=O)(=O)N2CCCC2)c1,440,-5.3% (inactive),0.3% (inactive),92.3,-138% (inactive),118,-0.455 (inactive),4.9e-06 (inactive),0.00695 (inactive),2.51% (inactive),22.9% (inactive)
CCN(CC)C(=O)C1CCC(CNS(=O)(=O)c2cccc3cccnc23)CC1 (centres undefined),787,4.4% (inactive),-8.4% (inactive),94.4,-26.3% (inactive),114,-0.497 (inactive),-2.6e-05 (inactive),0.00724 (inactive),11.4% (inactive),16.8% (inactive)
O=C(Nc1cccc2ncccc12)c1ccc2c(c1)OCCO2,586,2.2% (inactive),11.1% (inactive),101,-8.1% (inactive),81.2,-0.46 (inactive),-4.6e-05 (inactive),0.00308 (inactive),-12.7% (inactive),-8.56% (inactive)
CN(C)S(=O)(=O)Nc1ccccc1C(N)=O,425,-9.8% (inactive),-9.1% (inactive),102,-21.7% (inactive),109,-0.355 (inactive),-3.8e-05 (inactive),0.00484 (inactive),15.1% (inactive),11.7% (inactive)
